# Reference: PubChem BioAssay
# The source made the active and inactive calls. Unless noted, how the calls were made is not given here.
# Assays:
# [1] = compound effects on lung adenocarcinoma cell viability – A549, calcein-AM fluorescence, 48 h, basal, profiling panel (AID 1162); conditions: higher = more signal; further: test concentration not given here
# [2] = compound effects on differentiated 3T3-L1 adipocyte viability – cell-based, 3T3-L1 adipocytes, calcein-AM fluorescence, 48 h, basal, profiling panel (AID 1163); conditions: 3T3-L1 adipocytes viability, higher = more signal; further: test concentration not given here
# [3] = compound effects on hepatocellular carcinoma cell viability – HepG2, calcein-AM fluorescence, 48 h, basal, profiling panel (AID 1164); conditions: higher = more signal; further: test concentration not given here
# [4] = compound effects on multiple myeloma cell viability – MM1S, calcein-AM fluorescence, 48 h, basal, profiling panel (AID 1165); conditions: higher = more signal; further: test concentration not given here
# [5] = calcein-AM signal in unstimulated myeloma cells – cell-based, calcein-AM fluorescence, 48 h, PK04 Diversity Set, profiling panel (AID 1166); conditions: RPMI8226 myeloma viability, higher = more signal;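 further: cells grown under basal conditions without added stimulus; test concentration not given here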
# [6] = JC-1 mitochondrial signal, unstimulated HepG2 cells – cell-based, JC-1 fluorescence, 24 h, 100 nL compound, profiling panel (AID 1167); conditions: HepG2 mitochondrial potential, higher = more signal; further: test concentration not given here
# [7] = JC-1 mitochondrial signal, unstimulated adipocytes – cell-based, JC-1 fluorescence, 3T3-L1 adipocytes, 24 h, 100 nL compound, profiling panel (AID 1168); conditions: JC-1 mitochondrial fluorescence, higher = more signal, called active from +8 up or from −8 down; further: test concentration not given here
# [8] = JC-1 mitochondrial signal, unstimulated myeloma cells – cell-based, JC-1 fluorescence, RPMI8226, 24 h, 100 nL compound, profiling panel (AID 1169); conditions: JC-1 mitochondrial potential fluorescence, higher = more signal; further: test concentration not given here
# [9] = JC-1 mitochondrial signal, unstimulated MM1S myeloma – cell-based, JC-1 fluorescence, 24 h, 100 nL compound, profiling panel (AID 1170); conditions: MM1S mitochondrial potential, higher = more signal; further: test concentration not given here
# [10] = resazurin metabolic signal in A549 cells – cell-based, resazurin fluorescence, 24 h, PK04 Diversity Set, profiling panel (AID 1171); conditions: A549 viability, higher = more signal, called active from +8 up or from −8 down; further: test concentration not given here
# [11] = resazurin metabolic signal in HepG2 cells – cell-based, resazurin fluorescence, 24 h, PK04 Diversity Set, profiling panel (AID 1172); conditions: HepG2 viability, higher = more signal; further: test concentration not given here
# [12] = budding yeast growth changes without added modifier – OD600, strain BY4716, 24 h, basal condition, primary screen (AID 1173); conditions: S. cerevisiae BY4716 growth, OD600, 24 h; higher = more signal, called active from +8 up or from −8 down
# [13] = viability profiling in MM1S myeloma cells – cell-based, resazurin fluorescence, basal, 24 h, PK04 Diversity Set, profiling panel (AID 1174); conditions: higher = more signal, called active from +8 up or from −8 down; further: test concentration not given here
# [14] = biological target: Dihydroorotate dehydrogenase (quinone), mitochondrial (Plasmodium falciparum (isolate 3D7)) (UniProt Q08210); experiment: inhibition of P. falciparum DHODH – biochemical, C-terminal His tag, absorbance 600 nm, primary screen (AID 1175); conditions: PfDHODH enzyme, DCIP absorbance 600 nm; higher = more signal, called active from +8 up or from −8 down;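 further: recombinant parasite enzyme with a five histidine tag at its C terminus; test concentration not given here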
# [15] = inhibition of PAO1 biofilm formation – strain PAO1, LB-PBS medium, absorbance 600 nm, primary screen (AID 1176); further: test concentration not given here; conditions: P. aeruginosa PAO1 growth/biofilm, A600, 12 h; higher = more signal
# [16] = growth modulation of vineyard yeast isolate – strain RM11-1a, OD600, basal, 24 h, primary screen (AID 1177);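 further: cultures grown under basal conditions with no added stressor; test concentration not given here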; conditions: S. cerevisiae RM11-1a growth, OD600, 24 h; higher = more signal, called active from +8 up or from −8 down
# [17] = growth of efflux-deficient E. coli DRC39 – strain DRC39, OD650, 24 h, E. coli filamentation inducers, primary screen (AID 1178);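 further: growth measured as culture turbidity by optical density at 650 nm; test concentration not given here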; conditions: E. coli DRC39 acrAB, higher = more signal, called active from +8 up or from −8 down
# [18] = growth of efflux-deficient E. coli DRC39 – strain DRC39, OD650, 48 h, E. coli filamentation inducers, primary screen (AID 1179);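 further: screen aims at cell division blockers that make cells filament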; conditions: E. coli DRC39 delta-acrAB growth, higher = more signal, called active from +8 up or from −8 down
# [19] = viability profiling in RPMI8226 myeloma cells – cell-based, resazurin fluorescence, basal, 24 h, PK04 Diversity Set, profiling panel (AID 1180); conditions: higher = more signal;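 further: RPMI8826 multiple myeloma cell line at 5000 cells per well; test concentration not given here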
# [20] = biological target: E3 ubiquitin-protein ligase XIAP (Homo sapiens) (UniProt P98170); experiment: small molecules binding XIAP protein – biophysical, small-molecule microarray, fluorescence 635 nm, primary screen (AID 1181); conditions: higher = more signal;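 further: score merges 667 nm emission and signal to noise over triplicate slides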
# Chain of E3 ubiquitin-protein ligase XIAP (Homo sapiens) (P98170 whole entry, looked up): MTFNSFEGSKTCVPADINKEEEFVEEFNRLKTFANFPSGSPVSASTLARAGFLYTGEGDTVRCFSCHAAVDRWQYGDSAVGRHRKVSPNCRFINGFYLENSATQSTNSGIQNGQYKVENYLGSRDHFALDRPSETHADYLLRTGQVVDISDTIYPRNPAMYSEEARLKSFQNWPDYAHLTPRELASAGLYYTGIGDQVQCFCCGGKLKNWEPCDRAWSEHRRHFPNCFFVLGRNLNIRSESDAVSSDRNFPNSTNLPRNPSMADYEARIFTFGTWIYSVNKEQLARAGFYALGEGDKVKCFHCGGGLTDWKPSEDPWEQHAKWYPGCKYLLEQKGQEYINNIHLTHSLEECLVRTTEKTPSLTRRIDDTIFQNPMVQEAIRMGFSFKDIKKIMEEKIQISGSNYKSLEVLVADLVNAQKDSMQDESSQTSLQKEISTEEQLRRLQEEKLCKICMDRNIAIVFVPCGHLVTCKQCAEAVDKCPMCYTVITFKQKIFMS
# Chain of Dihydroorotate dehydrogenase (quinone), mitochondrial (Plasmodium falciparum (isolate 3D7)) (Q08210 whole entry, looked up): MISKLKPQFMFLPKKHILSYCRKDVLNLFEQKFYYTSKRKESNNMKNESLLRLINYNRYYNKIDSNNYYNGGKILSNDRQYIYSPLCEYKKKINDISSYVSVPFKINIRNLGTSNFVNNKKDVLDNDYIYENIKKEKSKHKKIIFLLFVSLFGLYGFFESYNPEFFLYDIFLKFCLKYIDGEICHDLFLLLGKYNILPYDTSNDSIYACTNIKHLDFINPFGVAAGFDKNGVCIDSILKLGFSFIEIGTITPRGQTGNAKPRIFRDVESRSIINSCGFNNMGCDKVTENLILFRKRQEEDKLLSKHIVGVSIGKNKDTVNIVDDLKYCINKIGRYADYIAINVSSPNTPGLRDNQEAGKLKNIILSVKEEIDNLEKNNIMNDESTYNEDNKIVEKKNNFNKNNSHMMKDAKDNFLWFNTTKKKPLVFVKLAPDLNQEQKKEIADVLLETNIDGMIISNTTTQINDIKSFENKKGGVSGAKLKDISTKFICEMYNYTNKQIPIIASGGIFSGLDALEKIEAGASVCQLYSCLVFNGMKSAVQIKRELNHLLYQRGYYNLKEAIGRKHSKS
smiles,measurement,setting,value
COC(=O)[C@H](C)NC(=O)CCC1CC(OC(=O)NCCc2ccc(F)cc2)CC2(CCCC(COC(=O)NCc3cccc(C(F)(F)F)c3)O2)O1 (stereo not given in full),z-score,[1],-0.925
same,z-score,[2],0.704
same,z-score,[3],-1.69
same,z-score,[4],-3.48
same,z-score,[5],-0.416
same,z-score,[6],-0.15
same,z-score,[7],-0.835 (inactive)
same,z-score,[8],0.54
same,z-score,[9],0.533
same,z-score,[10],-0.0257 (inactive)
same,z-score,[11],-0.0701
same,z-score,[12],1.05 (inactive)
same,z-score,[13],0.045 (inactive)
same,composite z-score,[14],-0.302 (inactive)
same,z-score,[15],0.59 (inactive)
same,z-score,[16],0.744 (inactive)
same,z-score,[17],0.696 (inactive)
same,z-score,[18],0.602 (inactive)
same,z-score,[19],0.436
same,composite z-score,[20],0.103
CCN1C(=O)[C@H]2[C@H]3[C@H](O)[C@H](O)CC(=NOCC(C)C)[C@@H]3CC[C@H]2C1=O,z-score,[1],-0.556
same,z-score,[2],-0.0239
same,z-score,[3],-0.308
same,z-score,[4],-0.181
same,z-score,[5],0.922
same,z-score,[6],-0.501
same,z-score,[7],-0.769 (inactive)
same,z-score,[8],0.788
same,z-score,[9],0.0483
same,z-score,[10],-0.0226 (inactive)
same,z-score,[11],0.424
same,z-score,[12],-0.18 (inactive)
same,z-score,[13],-0.243 (inactive)
same,composite z-score,[14],-0.423 (inactive)
same,z-score,[15],0.99 (inactive)
same,z-score,[16],-0.589 (inactive)
same,z-score,[17],-0.556 (inactive)
same,z-score,[18],-1.86 (inactive)
same,z-score,[19],0.279
same,composite z-score,[20],-0.0696
CC(C)(C)N1C(=O)[C@H]2[C@H]3[C@H](O)[C@H](O)CC(=O)[C@@H]3CC[C@H]2C1=O,z-score,[1],-0.743
same,z-score,[2],0.436
same,z-score,[3],0.178
same,z-score,[4],-0.102
same,z-score,[5],-0.052
same,z-score,[6],-0.323
same,z-score,[7],-0.715 (inactive)
same,z-score,[8],0.967
same,z-score,[9],0.419
same,z-score,[10],0.756 (inactive)
same,z-score,[11],-0.0291
same,z-score,[12],-0.693 (inactive)
same,z-score,[13],-0.0757 (inactive)
same,composite z-score,[14],-0.251 (inactive)
same,z-score,[15],0.27 (inactive)
same,z-score,[16],-0.736 (inactive)
same,z-score,[17],-0.268 (inactive)
same,z-score,[18],-0.653 (inactive)
same,z-score,[19],-0.0415
same,composite z-score,[20],-0.177
CCC=CCCC(OC(=O)c1ccc(Br)cc1)C1=CCCCC1=O (stereo not given),z-score,[1],-0.211
same,z-score,[2],-0.648
same,z-score,[3],-0.805
same,z-score,[4],-3.68
same,z-score,[5],-3.51
same,z-score,[6],-1.12
same,z-score,[7],-0.711 (inactive)
same,z-score,[8],-0.449
same,z-score,[9],-1.97
same,z-score,[10],0.863 (inactive)
same,z-score,[11],-0.0791
same,z-score,[12],-2.43 (inactive)
same,z-score,[13],-1.06 (inactive)
same,composite z-score,[14],-1.38 (inactive)
same,z-score,[15],0.119 (inactive)
same,z-score,[16],-0.791 (inactive)
same,z-score,[17],0.181 (inactive)
same,z-score,[18],0.0322 (inactive)
same,z-score,[19],-0.88
same,composite z-score,[20],-0.291
O=C1C[C@@H](O)[C@@H](O)[C@@H]2[C@@H]3C(=O)N(C[C@@H]4CCCO4)C(=O)[C@@H]3CC[C@H]12,z-score,[1],-0.232
same,z-score,[2],-0.42
same,z-score,[3],0.614
same,z-score,[4],0.136
same,z-score,[5],0.433
same,z-score,[6],0.446
same,z-score,[7],0.763 (inactive)
same,z-score,[8],-0.131
same,z-score,[9],-0.586
same,z-score,[10],-0.747 (inactive)
same,z-score,[11],-0.57
same,z-score,[12],-0.189 (inactive)
same,z-score,[13],-0.0898 (inactive)
same,composite z-score,[14],0.602 (inactive)
same,z-score,[15],-0.744 (inactive)
same,z-score,[16],0.739 (inactive)
same,z-score,[17],0.343 (inactive)
same,z-score,[18],0.17 (inactive)
same,z-score,[19],-0.449
same,composite z-score,[20],-0.28
COC(=O)[C@@H]1CC[C@H](C)[C@@H](c2ccc(C)cc2)N1C(=O)c1ccc(C=NO[C@@H]2O[C@H](COC(C)=O)[C@@H](OC(C)=O)[C@H](OC(C)=O)[C@H]2OC(C)=O)cc1,z-score,[1],-1.3
same,z-score,[2],0.216
same,z-score,[3],-0.373
same,z-score,[4],-0.82
same,z-score,[5],-1.17
same,z-score,[6],2.74
same,z-score,[7],0.28 (inactive)
same,z-score,[8],-0.139
same,z-score,[9],0.155
same,z-score,[10],0.855 (inactive)
same,z-score,[11],-0.124
same,z-score,[12],0.786 (inactive)
same,z-score,[13],0.952 (inactive)
same,composite z-score,[14],-2.7 (inactive)
same,z-score,[15],-0.172 (inactive)
same,z-score,[16],0.178 (inactive)
same,z-score,[17],-1.44 (inactive)
same,z-score,[18],-1.65 (inactive)
same,z-score,[19],0.369
same,composite z-score,[20],0.0131
C=CC[C@@H]1C=C[C@H](ON=C[C@@H](C)[C@H](OCc2ccccc2)C(C)C)[C@@H](CO)O1,z-score,[1],-0.475
same,z-score,[2],-0.162
same,z-score,[3],-0.746
same,z-score,[4],-1.55
same,z-score,[5],-0.958
same,z-score,[6],-1.94
same,z-score,[7],-0.87 (inactive)
same,z-score,[8],-0.419
same,z-score,[9],-0.874
same,z-score,[10],0.0506 (inactive)
same,z-score,[11],0.0253
same,z-score,[12],-5.6 (inactive)
same,z-score,[13],-0.865 (inactive)
same,composite z-score,[14],-0.408 (inactive)
same,z-score,[15],0.241 (inactive)
same,z-score,[16],-0.62 (inactive)
same,z-score,[17],-0.295 (inactive)
same,z-score,[18],-0.238 (inactive)
same,z-score,[19],-0.183
same,composite z-score,[20],-0.138
CCOC(=O)NN=C1C[C@@H](O)[C@@H](O)[C@@H]2[C@@H]3C(=O)N(c4cccc(Oc5ccccc5)c4)C(=O)[C@@H]3CC[C@H]12,z-score,[1],0.285
same,z-score,[2],1.01
same,z-score,[3],-0.0233
same,z-score,[4],0.0687
same,z-score,[5],0.443
same,z-score,[6],1.03
same,z-score,[7],0.675 (inactive)
same,z-score,[8],0.00981
same,z-score,[9],-1.56
same,z-score,[10],-0.263 (inactive)
same,z-score,[11],0.287
same,z-score,[12],-0.946 (inactive)
same,z-score,[13],-1.12 (inactive)
same,composite z-score,[14],-1.59 (inactive)
same,z-score,[15],1.05 (inactive)
same,z-score,[16],-1.39 (inactive)
same,z-score,[17],0.0624 (inactive)
same,z-score,[18],-0.642 (inactive)
same,z-score,[19],0.529
same,composite z-score,[20],-0.106
CC(C)CON=C1[C@H]2CCn3c(=O)n(Cc4cc5c(cc4Cl)OCO5)c(=O)n3[C@H]2[C@H](O)[C@@H]2O[C@H]12,z-score,[1],-1.37
same,z-score,[2],0.719
same,z-score,[3],-0.0623
same,z-score,[4],-0.053
same,z-score,[5],-0.62
same,z-score,[6],-0.0638
same,z-score,[7],-0.443 (inactive)
same,z-score,[8],0.207
same,z-score,[9],-0.354
same,z-score,[10],-0.647 (inactive)
same,z-score,[11],-0.274
same,z-score,[12],-0.761 (inactive)
same,z-score,[13],-0.302 (inactive)
same,composite z-score,[14],-2.76 (inactive)
same,z-score,[15],-1.4 (inactive)
same,z-score,[16],-0.471 (inactive)
same,z-score,[17],0.42 (inactive)
same,z-score,[18],-1.6 (inactive)
same,z-score,[19],-0.241
same,composite z-score,[20],-0.0773
